# Test results reported in ChEMBL document CHEMBL3433997, “St. Jude Leishmania screening dataset” (2016).
# Legend:
# Assay type in all cases: functional
# [1] = target: Solute carrier family 2, facilitated glucose transporter member 1 (Homo sapiens) (UniProt P11166); test: ST_JUDE_LEISH: Cytotoxicity at 2uM final concentration against transgenic Leishmania Mexicana promastigotes LmGLUT1 that are glucose transport deficient and complemented with the human glucose transporter GLUT1. Activity is measured by DNA content using SYBR green in vitro
# Solute carrier family 2, facilitated glucose transporter member 1 (Homo sapiens), sequence (P11166 whole entry): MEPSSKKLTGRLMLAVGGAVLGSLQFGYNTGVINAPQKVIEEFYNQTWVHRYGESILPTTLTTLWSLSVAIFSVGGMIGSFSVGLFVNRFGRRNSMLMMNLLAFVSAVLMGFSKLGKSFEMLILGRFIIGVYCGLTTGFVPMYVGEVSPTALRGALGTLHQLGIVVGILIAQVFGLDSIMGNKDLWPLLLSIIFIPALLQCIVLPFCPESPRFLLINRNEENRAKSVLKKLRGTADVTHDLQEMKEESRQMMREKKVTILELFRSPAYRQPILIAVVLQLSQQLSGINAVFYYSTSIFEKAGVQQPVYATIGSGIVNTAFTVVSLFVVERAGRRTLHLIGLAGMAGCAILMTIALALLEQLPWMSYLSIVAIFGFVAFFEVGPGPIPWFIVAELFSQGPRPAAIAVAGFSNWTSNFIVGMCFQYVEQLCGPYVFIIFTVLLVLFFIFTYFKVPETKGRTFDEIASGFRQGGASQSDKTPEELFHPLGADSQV
# [2] = target: Hexose transporter 1 (Plasmodium falciparum) (UniProt O97467); test: ST_JUDE_LEISH: Cytotoxicity at 2uM final concentration against transgenic Leishmania Mexicana promastigotes LmPfHT that are glucose transport deficient and complemented with the Plasmodium falciparum hexose transporter. Activity is measured by DNA content using SYBR green in vitro
# [3] = target: Glucose transporter (Leishmania mexicana) (UniProt O61059); test: ST_JUDE_LEISH: Cytotoxicity at 2uM final concentration against transgenic Leishmania Mexicana promastigotes LmGT2 that are glucose transport deficient and complemented with the L. Mexicana glucose transporter 2. Activity is measured by DNA content using SYBR green in vitro
Compound,inhibition [1],inhibition [2],inhibition [3]
O=C(Cc1c[nH]cn1)Nc1cccc(-c2ccc(-c3nc4cc(F)ccc4[nH]3)s2)c1,3.94%,6.17%,0.26%
CCOc1cc[nH]c(=O)n1,-0.65%,2.36%,-0.68%
CCCOc1ccccc1C(=O)Nc1nonc1-c1ccc(OCC)c(OCC)c1,0.74%,0.51%,0.93%
O=C(Nc1ccc(CN2CCOCC2)cc1)c1ccc(-c2ccc(Cl)cc2)o1,-0.08%,-0.82%,-4.75%
c1ccc2c(c1)ncc1c3ccccc3[nH]c21,7.76%,7.76%,4.67%
CCOc1cc2ccccc2cc1CNCCCCCCNCc1cc2ccccc2cc1OCC,5.01%,7.4%,0.64%
COc1ccc2c(=NN=Cc3cccnc3)cc(C)[nH]c2c1,1.93%,0.44%,1.52%
CC[C@H](NC(=O)c1ccc(NC(=O)OC(C)(C)C)cc1)C(=O)N[C@@H](CO)C(=O)NCCCCc1ccccc1,1.96%,1.3%,-0.11%
Cc1csc(-c2nc(NCCc3c(C)noc3C)ncc2-c2ccsc2)n1,8.17%,11.5%,10.2%
Cc1cc(OCCCN2CCCCC2)ccc1NC(=O)COc1ccc(Cl)cc1C(=O)c1cc(Cl)cc(C#N)c1,60.8%,19.1%,5.79%
c1ccc(CCNCc2cccc(-c3ccccc3CNCc3ccc4c(c3)OCO4)c2)nc1,0.71%,0.88%,0.68%
COc1cc(OC)c(NC(=O)COc2ccc(C)cc2)cc1Cl,1.6%,1.59%,3.07%
Nc1nc(N)c2c(Sc3ccc(F)cc3)cccc2n1,6.11%,6.64%,7.67%
Fc1ccc(-c2cc3ncnc(N4CCN(CCN5CCCC5)CC4)c3s2)cc1,14.6%,12.9%,11.1%
CC1CCN(CC[C@H]2CCCN2S(=O)(=O)c2cccc(NC(=O)c3ccc(-c4ccc(Cl)cc4)o3)c2)CC1,-0.33%,1.69%,-0.14%
CC(C)CN(Cc1c(O)ccc2[nH]c(-c3ccc(F)cc3F)nc12)CC(C)C,11.1%,10.8%,5.69%
O=C(NC1CC1)c1ccc(N2CCCC(COc3ccccc3F)C2)nc1 (stereo unspecified),2.73%,1.75%,2.62%
Cc1cccc2nc(-c3cccc(-c4ccc(NC(=O)Nc5ccc6c(c5)OCO6)cc4)c3)[nH]c12,1.72%,0.05%,2.58%
CN(C)CCOc1cccc(NC(=O)Nc2ccc(-c3ccccc3)cc2)c1,2.67%,1.78%,1.53%

Compound,inhibition [1],inhibition [2],inhibition [3]
COc1cccc(C=NNc2cc(C)nc3c(OC)cccc23)c1,3.12%,1.32%,0.35%
COc1ccc(Cn2c(Nc3cccc(C(F)(F)F)c3)nc3cc(C(=O)NC(C)C)cnc32)cc1Cl,10.3%,9.69%,10.9%
COc1ccc2ccccc2c1C=NN=c1cc(C)[nH]c2cc(C(F)(F)F)ccc12,10.2%,8.24%,6.68%
CCCCC1(c2ccc(F)cc2)NC(=O)N(CC(=O)c2cc(C)n(Cc3ccco3)c2C)C1=O (stereo unspecified),-0.18%,0.18%,-0.26%
CN(C)C1CCN(Cc2ccc(N3CCN(Cc4cccc5[nH]ccc45)CC3)nc2)CC1,2.41%,1.46%,2.99%
N#Cc1cccc(/C=C/C(=O)NC2CCC(CCN3CCc4ccc(-c5cnccn5)cc4CC3)CC2)c1 (stereo unspecified),7.94%,7.48%,7.56%
FC(F)(F)c1ccc2[nH]c(-c3ccc(-c4cccc(CNCc5ccccc5)c4)s3)nc2c1,2.04%,0.97%,1.82%
CC(O)C1CCCCN1C(=O)c1cccc(-c2cccc(-c3nc4cc(C(F)(F)F)ccc4[nH]3)c2)c1 (stereo unspecified),-0.23%,1.12%,-0.12%
OCCN1CCN(Cc2ccc(-c3ccc(-c4nc5cc(F)ccc5[nH]4)cc3)cc2)CC1,8.49%,6.23%,3.78%
Cc1cc(N)c2cc(NC(=O)c3cccc(C(=O)Nc4ccc5nc(C)cc(N)c5c4)c3)ccc2n1,-0.38%,2.01%,-2.06%
COc1cc(NC(=O)N2CCOC(CCN3CCC(c4ccccc4)CC3)(c3ccc(Cl)c(Cl)c3)C2)cc(OC)c1 (stereo unspecified),0.76%,1.73%,-1.37%
CCOc1c(OC)ccc2c1CCN(CCN1CCC(CNC(=O)c3ccc(-c4ccc(C#N)cc4)cc3)CC1)C2,-1.08%,-0.26%,1.45%
COc1cccc(-c2nn(C)c3sc(C(=O)NCCN(C)Cc4ccccc4)cc23)c1,2.97%,-0.73%,2.24%
Cc1cc(NCCC(=O)Nc2ccccc2)nc(NCCc2ccccc2)n1,3.62%,1.77%,0.45%
Cc1ccc(S(=O)(=O)n2cc(-c3ccnc(N)c3)c3cc(Br)cnc32)cc1,4.4%,4.2%,1.4%
CCNc1cc(C(=O)N[C@@H](Cc2ccccc2)[C@H](O)CNCc2cccc(-n3ccnc3)c2)cc(N2CCCC2=O)c1,-1.37%,-0.52%,1.12%
COc1ccc(Cl)cc1N1CCN(CCCNC(=O)c2ccc(-c3nc4ccc(C(F)(F)F)cc4[nH]3)c(C)c2)CC1,2.82%,0.02%,0.17%
COc1cc(NC(=O)CCCCCCCCN2CCN(C)CC2)c2ncccc2c1,1.29%,-0.26%,0.86%
CCCCCCOc1ccccc1C(=O)NCCOc1ccc(Cl)cc1,3.58%,-1.45%,-1.97%

Compound,inhibition [1],inhibition [2],inhibition [3]
c1ccc(CN2CCC(NCc3ccccc3-c3ccc(CNCc4ccc5c(c4)OCO5)cc3)CC2)cc1,11.8%,10.4%,9.54%
Cc1c(-c2cccc(C(C)(C)NC3CCN(Cc4ccccc4)CC3)c2)cnc(N)c1C,2.58%,0.02%,2.38%
CCCCC(=O)Nc1ccc(Nc2nc(C)cc(N3CCCC3)n2)cc1,2.54%,3.88%,3.88%
Nc1nc(N)c2c(ccn2Cc2cc3c(cc2Cl)OCO3)n1,4.12%,2.86%,10.5%
CCc1c[nH]c2c(N3CCCC3=O)cc(C(=O)N[C@@H](Cc3ccccc3)[C@H](O)CNC(C)(C)c3cccc(C(F)(F)F)c3)cc12,-1.29%,-2.43%,-0.27%
Oc1ccc(CN2Cc3ccccc3OC3(CCN(Cc4c[nH]c5cnccc45)CC3)C2)cc1,-0.29%,-0.21%,-3.09%
OCCNc1nc(Nc2ccccc2)nc2ccccc12,8.68%,7.01%,2.07%
COc1ccc(CNC2CCCC2)cc1-c1ccc(S(=O)(=O)NCCN2CCCC2)s1,1.79%,2.89%,3.68%
CC1CN(Cc2csc(Nc3ccccc3)n2)CC(C)O1 (stereo unspecified),-0.51%,0.99%,3.5%
CC(C)COc1ccc(Cl)cc1Cc1nc(-c2nc3ccc(CN(C)C)cc3[nH]2)co1,4.88%,4.73%,4.57%
COc1ccc(-c2cccc(NC(=O)c3cccc(Cl)c3)c2)cc1CN1CCCC1,7.71%,5.81%,-1.22%
CS(=O)(=O)c1ccc(CCNCc2ccc(-c3ccc(CNC4CCN(Cc5ccccc5)CC4)cc3)nc2)cc1,-0.83%,-1.16%,-2.69%
CCOC(=O)CNC(=O)N1CCN(C(=O)NCC(=O)OCC)CC1,0.06%,0.22%,1.45%
Cc1nc(C)c(-c2ccc(C(=O)c3ccccc3)cc2)c(O)c1Br,5.44%,5.49%,5.35%
Cc1cc(N[C@@H](CC(C)C)C(=O)NCc2cccc(F)c2)nc(NCCc2ccc(F)cc2)n1,4.5%,7.16%,4.36%
COc1cccc(CCNCc2ccc(-c3cccc(CNC4CCCC4)c3)cc2)c1,7.38%,5.19%,3.02%
Clc1ccc2c(NCc3ccccc3)ccnc2c1,1.8%,3%,-0.97%
Oc1ccccc1-c1nc2cccnc2n1CCc1cccc(C(F)(F)F)c1,4.81%,3.7%,5.31%
Cc1ccc2[nH]c(-c3ccccc3Nc3ccnc4cc(-c5nccs5)ccc34)nc2c1,1.04%,4.44%,1.35%
